A selection: hits, their analogues and other compounds. The true share with any hit is near 0.63%.
TSHR antag = antagonists of human thyroid stimulating hormone receptor; P16473; TSHR-expressing cells, TSH-stimulated cAMP HTRF, 2 h; active compounds read low; activity change, negative = inhibition, % at 11.5 µM; hit rate 0.2% among 330,000;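 active means activity change below a set negative limit, meaning inhibition stronger than a set level, cut at about -70% in these data; inconclusive means activity change between two set negative limits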; further: on the % scale 0 is the no-effect control and ±100 the full control effect
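Read-out is FRET at 665 nm (cryptate excitation 337 nm) from a cryptate-tagged anti-cAMP antibody, competed by cell cAMP against cAMP-d2. Compounds are tested on freshly harvested TSHR cells challenged with 4nM TSH (EC80) for 2 hours at 37 deg C.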
Pin1 inh = human Pin1 inhibition. Pin1 FP peptide displacement, HiFluor488, 10 min. Potency, µM (series often up to 115 µM), for the others: at the top dose activity, negative = inhibition, actives largely listed as inhibitors. hit rate 0.009% among 390,000. AID 504891; active means well fitted inhibition curve with a large enough effect in the polarisation, with a control signal flat, not every such curve was filed as active; inconclusive means small, poorly fitted or top-dose-only effect, or effect the other way, or a change in a side signal; inactive means no such curve, though single readings can be large or run the other way; the % refers to the polarisation; further: potency means the concentration at half of the fitted maximal effect; on the % scale 0 is the no-effect control and ±100 the full control effect
Target sequence (Q13526 whole entry, looked up): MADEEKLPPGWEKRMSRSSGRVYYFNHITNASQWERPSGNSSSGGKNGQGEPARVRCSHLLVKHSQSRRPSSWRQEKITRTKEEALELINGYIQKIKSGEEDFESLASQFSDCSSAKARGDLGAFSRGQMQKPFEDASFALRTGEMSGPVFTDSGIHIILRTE
gsp ag = activates gsp, the McCune-Albright syndrome mutation; gsp mutant cells, cAMP HTRF, 30 min; hit rate 0.13% among 340,000; Potency, µM (top dose mostly 76.9 µM), inactives show top-dose activation (cAMP increase), most hits filed as activators; active means well fitted activation curve with a large enough effect; inconclusive means small, poorly fitted or top-dose-only effect, or another doubt; inactive means no such curve, though single readings can be large or run the other way; cell line not stated here;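 further: phosphodiesterase inhibitor Ro 20-1724 added with compounds to block cAMP breakdown; potency means the concentration at half of the fitted maximal effect; nearly all actives have a fitted effect of over 60% in size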
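Cells stably selected in G418 were plated at 2000/well, grown 16-24 hr, then given compounds in DMSO with the PDE inhibitor […] (300 uM solution added) for 30 min at 37C; cAMP was read by HTRF.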
TCR act = activators of T cell receptors; Potency, µM (top dose mostly 9.22 µM), for inactives: at the highest dose activation of IL-2 secretion, actives largely listed as activators; 330,000 tested, under 10 active; primary human leukocytes, anti-CD3, IL-2 HTRF, 48 h; active means well fitted activation curve with a large enough effect; inconclusive means small, poorly fitted or top-dose-only effect, or another doubt; inactive means no such curve, though single readings can be large or run the other way; further: % of control where 0% means no effect
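1) Mix primary human leukocytes, a-CD3 beads and compound. 2) Incubate 48 hr. 3) Add HTRF IL-2 reagents (a-IL-2-K, a-IL-2-d2).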
gsp antagonist = gsp mutant antagonism. gsp-mutant cells, cAMP HTRF, 30 min. Potency, µM (series often up to 76.9 µM), for inactives: at the top dose activity change, negative = inhibition, usual class: inhibitors. hit rate 0.4% among 340,000; calls by dose curve; cell line not stated here;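 further: intracellular cAMP measured with PDE inhibitor Ro 20-1724 present during compound exposure; potency means the concentration at half of the fitted maximal effect; on the % scale 0 is the no-effect control and ±100 the full control effect; nearly all actives have a fitted effect of over 65% in size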
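Cells, 2000/well, grown 16–24 h in DMEM 10% FBS with 0.5 mg/ml G418, then compounds plus […] (300 uM addition stock), 30 min at 37C. cAMP read by HTRF (cAMP-d2 and anti-cAMP antibody-K in lysis buffer) after 30 min RT.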
* = called active by the depositor; ? = inconclusive; / = not tested or not shown; [ ] = dose if it differs, or a comment.

SMILES | TSHR antag | Pin1 inh | gsp ag | TCR act | gsp antagonist
Cn1c(N)c(C(=O)CSc2nc(N)cc(=O)[nH]2)c(=O)n(C)c1=O | 17 | ? | 17% | -9% | 6%
Cc1nnc(N2C(=O)C(=O)/C(=C(/O)c3ccc4c(c3)OCCO4)C2c2cccc([N+](=O)[O-])c2)s1 (centres undefined) | / | / | 12% | / | /
Fc1ccc2[nH]c3c(N4CCN(C5CCCCC5)CC4)ncnc3c2c1 | -10 | / | / | / | /
Cc1cccc(OCCn2c(-c3ccco3)nc3ccccc32)c1 | -11 | 2% | 1% | 4% | 35µM*
CN(C)c1ccc(NC(=O)C2C3C=CC(C3)C2C(=O)O)cc1 (centres undefined) | -89* | -13% | -110% | 13% | 28µM*
COc1ccc(CC2(C)OC(c3ccc(C)cc3)=NN2C(C)=O)cc1 (centres undefined) | -2 | 0% | -2%[15.4 µM] | -1%[46.1 µM] | -22%
Cn1c(CCC(N)=O)nnc1SCC(=O)Nc1ccccc1C(=O)NC1CC1 | 2 | -4% | -3% | -2% | 0%
COc1ccc(C(C(=O)NC(C)(C)C)N(CCO)C(=O)CCC(=O)Nc2cc(C)on2)cc1 (centres undefined) | 6 | 1% | -3%[15.4 µM] | 4% | 17%
COC(=O)[C@H](CC(C)C)NC(=O)c1cc2c(cn1)[nH]c1ccccc12 | -8 | ? | ? | -1% | 7.9µM*
Cc1ccc(-c2nnc(N3CCN(c4ccccn4)CC3)c3ccccc23)cc1 | -2 | 9% | -10%[15.4 µM] | 2% | 40µM*
COc1ccc(NC(=O)C2=CC(c3ccc(C)cc3)=NS(=O)(=O)N2C)cc1OC | -7 | 0% | -33% | 7% | -25%
Cc1nnc(NC(=O)CSc2nnc(C)n2-c2ccc(F)cc2)s1 | 10 | 1% | -39% | -9% | -4%
COc1ccccc1N1C(=O)c2ccccc2C1=O | / | 13% | / | / | /
CC(=O)c1c(C)[nH]c(C(=O)CSc2nnc(NC3CC3)s2)c1C | 11 | 2% | -1%[15.4 µM] | 2% | -36%
COc1ccc(NC(=O)c2ccc(-c3ccc([N+](=O)[O-])cc3)o2)cc1OC | -17 | 1% | 8% | 1%[46.1 µM] | 35µM*
CCCCN(Cc1ccccc1)c1ncnc2nc[nH]c12 | -70* | 6% | 0% | -1%[46.1 µM] | -10%
Cc1ccc(-c2nnc(N3CCCCC3)c3ccccc23)cc1 | -13 | -5% | -33% | -3% | 35µM*
N#CC(C#N)=NNc1ccc(S(=O)(=O)N2CCCCC2)cc1 | ? | 7% | 6% | -7%[46.1 µM] | 25µM*
Cc1c(NC(=O)Nc2ccccc2Cl)c(=O)n(-c2ccccc2)n1C | -80* | 3% | 10% | -3% | 8%
O=C1c2cccnc2C(=O)N1Cc1ccc(S(=O)(=O)NCc2ccco2)cc1 | -6 | 2% | ? | -5% | 8%
CC1CC(C)CN(CCCNC(=O)CN2C(=O)COc3ccc(S(=O)(=O)N4CCOCC4)cc32)C1 (centres undefined) | -104* | -8% | ? | -5% | 12%
O=c1[nH]c(C2CCN(S(=O)(=O)c3ccccc3)CC2)nc2c1nnn2Cc1cccc(Cl)c1 | 1 | 14% | -5%[15.4 µM] | 0% | -3%
COc1ccc(NS(=O)(=O)c2ccc(NC(=O)C3CC3)cc2)cc1 | -8 | 0% | 3% | -2% | -3%
COc1ccc(CN2C(=O)c3cccnc3C2=O)cc1S(=O)(=O)NCc1ccccc1 | 13 | -2% | ? | 0% | 14%
CC(=O)N1CCc2cc(S(=O)(=O)CCC(=O)N3CCc4ccccc4C3)ccc21 | 10 | -4% | 4% | / | -8%
SMILES | TSHR antag | Pin1 inh | gsp ag | TCR act | gsp antagonist
COc1ccc(-c2csc(NC(=O)c3ccc(C(C)(C)C)cc3)c2C(=O)O)cc1 | / | ? | -1%[15.4 µM] | 2% | 32µM*
CC(=O)N1CCc2cc(S(=O)(=O)NCCC(=O)N3CCc4ccccc4C3)ccc21 | -4 | -13% | 13% | 0% | 40µM*
CCOCCCNC(=S)N1CCN(c2nc(-c3ccccc3)cs2)CC1 | -18 | 1% | -59% | -1% | 50µM*
COc1cccc(C(=O)COC(=O)c2cccs2)c1 | -4 | -3% | ? | -10% | -3%
O=C(C1CCC(CNc2c(N3CCCCC3)c(=O)c2=O)CC1)N1CCc2ccccc2C1 (centres undefined) | -8 | 0% | -21% | -5% | -16%
CN1CCN(C(=O)c2ccccc2N(Cc2ccccc2)S(=O)(=O)c2ccccc2)CC1 | 1 | -2% | ? | 3%[46.1 µM] | 9%
O=C(COC(=O)c1cccc(S(=O)(=O)N2CCCC2)c1)Nc1ccccc1 | 10 | 0% | -11%[15.4 µM] | -3% | /
CC(C)(C)c1cc2nc3c(c(=O)n2[nH]1)CN(Cc1ccccc1)C3=O | -79* | -1% | 15% | 0% | -7%
CN1C(=O)C2(OCC(COc3ccc(Cl)cc3)O2)c2ccccc21 (centres undefined) | -24 | -1% | 4% | -7% | 35µM*
Cc1cc(C)c(OCCCn2ccnc2)c(C)c1 | -18 | 1% | 18% | -5% | 2%
CC1(C)Cc2c(sc3nc(-c4ccccc4)n(N)c(=O)c23)CO1 | 14 | 1% | -21% | -6% | 1%
COc1cccc2cc(C(=O)C3=C(O)C(=O)N(c4cc(C)on4)C3c3cccs3)oc12 (centres undefined) | 8 | 5% | 7.9µM* | -31% | -12%
O=C(O)CCC(=O)N1CCN(S(=O)(=O)c2ccc3ccccc3c2)CC1 | 0 | -9% | -3%[15.4 µM] | -1% | -19%
CCc1c(C(=O)O)[nH]c2ccc(Br)cc12 | 17 | 11% | 4µM* | -3% | 11%
CN(CC(=O)Nc1ccccc1Cl)C(=O)COC(=O)c1nc(Cl)c(Cl)c(Cl)c1Cl | -89* | -1% | -16% | 7% | -12%
CCCCOc1cccc(C2/C(=C(\O)c3ccc4c(c3)OCCO4)C(=O)C(=O)N2CCN2CCOCC2)c1 (centres undefined) | -6 | 2% | 16µM* | -4% | -3%
O=C(c1ccc(Oc2ccccc2)cc1)C1CCCN(C(=O)c2cnccn2)C1 (centres undefined) | 4 | 5% | 2%[15.4 µM] | -2% | -16%
N#CC1=C(N)SC(N)=C(C#N)C1c1cccc(Oc2ccccc2)c1 | -26 | ? | 25% | -12% | 28µM*
CC(CN(C)Cc1ccccc1)OC(=O)c1ccccc1F (centres undefined) | 4 | -2% | 22% | 2%[46.1 µM] | 4%
COc1ccc(C2=NN(CN3C(=O)C(=O)c4ccccc43)C(c3ccc(C)cc3)C2)cc1 (centres undefined) | -4 | -5% | -23% | 0% | -12%
N#Cc1cc2c(=O)n3ccccc3nc2n(CCN2CCOCC2)c1=O | -10 | / | / | / | /
C=CCNC(=S)Nc1sc2c(c1C(=O)OCC)CC(C)(CC)OC2 (centres undefined) | -1 | 7% | -2%[15.4 µM] | -1%[46.1 µM] | 7.9µM*
COc1cc2[nH]c(=S)nc(NCCc3ccc(S(N)(=O)=O)cc3)c2cc1OC | -5 | 1% | 13µM* | -5% | -3%
O=[N+]([O-])c1ccc2nc(/C=C/c3ccc(Cl)cc3)[nH]c2c1 | -35 | 2% | -17% | -2% | 35µM*
CCN(CC)CCCNC(=O)C1c2ccccc2Oc2ccccc21 | 8 | 3% | 7% | 4% | 9%

Assay outcomes (PubChem BioAssay)
